Values joined by “and” are separate entries in the source; they are usually repeats but may differ in a detail not shown here. Equal entries are not always repeated. Among all 5,500 compounds or so, about 2,000 (36%) were called active. Roughly 18% stayed inconclusive and do not appear here. Cut-off read from the data, not from the text of the source: active = normalized growth mostly below about 0.91 (no sharp cut-off); inconclusive = no clear call, values can overlap the other calls; inactive = mostly above about 0.92. This is one part of the list.
Assay: chemical genetic growth profiling, strain panel (AID 1159580);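 note: tested at 20 µM; growth read once vehicle control cultures reached saturation at 30 °C; 1 = growth at the plate median or of vehicle wells; lower values mean less growth of the strain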
Details: S. cerevisiae deletion strains, growth OD

Measured: normalized growth

COc1ccc2c(c1OC)C(=O)O[C@H]2[C@H]1c2cc3c(cc2CCN1C)OCO3
inactive: locus YAL013W, strain DEP1, stronger effect = lower value 0.997 | locus YAL021C, strain ccr4, stronger effect = lower value 0.987 | locus YAL026C, strain drs2, stronger effect = lower value 1.01 | locus YAL030W, strain snc1, stronger effect = lower value 1 | locus YBL061C, strain skt5, stronger effect = lower value 0.997 | locus YBR009C, strain hhf1, stronger effect = lower value 1.01 | locus YBR021W, strain FUR4, stronger effect = lower value 1 | locus YBR023C, strain chs3, stronger effect = lower value 0.988 | locus YBR171W, strain sec66, stronger effect = lower value 0.988 | locus YBR229C, strain ROT2, stronger effect = lower value 1.01 | locus YBR231C, strain swc5, stronger effect = lower value 1 | locus YBR279W, strain paf1, stronger effect = lower value 0.995 | locus YCL011C, strain gbp2, stronger effect = lower value 1 | locus YCL016C, strain dcc1, stronger effect = lower value 1 | locus YCL029C, strain bik1, stronger effect = lower value 1.02 | locus YCL061C, strain MRC1, stronger effect = lower value 1 | locus YCL069W, strain vba3, stronger effect = lower value 1 | locus YCR088W, strain abp1, stronger effect = lower value 1.01 | locus YDL005C, strain med2, stronger effect = lower value 0.997 | locus YDL035C, strain GPR1, stronger effect = lower value 1 | locus YDL040C, strain nat1, stronger effect = lower value 0.991 | locus YDL074C, strain BRE1, stronger effect = lower value 1.01 | locus YDL101C, strain DUN1, stronger effect = lower value 1.02 | locus YDL134C, strain PPH21, stronger effect = lower value 1 | locus YDL185W, strain tfp1, stronger effect = lower value 1 | locus YDL192W, strain arf1, stronger effect = lower value 1.01 | locus YDR001C, strain nth1, stronger effect = lower value 0.999 | locus YDR069C, strain doa4, stronger effect = lower value 1 | locus YDR101C, strain arx1, stronger effect = lower value 1 | locus YDR137W, strain rgp1, stronger effect = lower value 0.988 | locus YDR150W, strain NUM1, stronger effect = lower value 1 | locus YDR159W, strain sac3, stronger effect = lower value 0.989 | locus YDR162C, strain NBP2, stronger effect = lower value 0.966 | locus YDR195W, strain ref2 0.998 | locus YDR297W, strain sur2, stronger effect = lower value 1 | locus YDR318W, strain mcm21, stronger effect = lower value 1.01 | locus YDR334W, strain swr1, stronger effect = lower value 1 | locus YDR335W, strain msn5, stronger effect = lower value 0.989 | locus YDR388W, stronger effect = lower value 1.01 | locus YDR392W, strain spt3, stronger effect = lower value 0.928 | locus YDR502C, strain sam2, stronger effect = lower value 1 | locus YEL003W, strain gim4, stronger effect = lower value 0.998 | locus YEL037C, strain rad23, stronger effect = lower value 0.99 | locus YEL061C, strain CIN8 (second series), stronger effect = lower value 0.991 | locus YEL061C, strain CIN8, stronger effect = lower value 0.991 | locus YER015W, strain faa2, stronger effect = lower value 1 | locus YER016W, strain bim1, stronger effect = lower value 0.997 | locus YER110C, stronger effect = lower value 1.01 | locus YER111C, strain swi4, stronger effect = lower value 0.993 | locus YER155C, strain BEM2 (second series), stronger effect = lower value 0.994 | locus YER155C, strain BEM2, stronger effect = lower value 0.992 | locus YER167W, strain BCK2, stronger effect = lower value 1.01 | locus YFR010W, strain ubp6, stronger effect = lower value 1.01 | locus YGL078C, strain dbp3, stronger effect = lower value 1.01 | locus YGL086W, strain mad1, stronger effect = lower value 1 | locus YGL167C, strain pmr1, stronger effect = lower value 0.997 | locus YGL173C, strain kem1, stronger effect = lower value 0.993 | locus YGL227W, strain vid30, stronger effect = lower value 0.993 | locus YGL240W, strain doc1, stronger effect = lower value 1 | locus YGL248W, strain PDE1, stronger effect = lower value 1.01 | locus YGL253W, strain hxk2, stronger effect = lower value 0.994 | locus YGR078C, strain PAC10, stronger effect = lower value 0.992 | locus YGR135W, strain pre9, stronger effect = lower value 0.996 | locus YGR229C, strain SMI1, stronger effect = lower value 0.99 | locus YGR252W, strain gcn5, stronger effect = lower value 0.953 | locus YHR013C, strain ard1, stronger effect = lower value 0.974 | locus YHR027C, strain rpn1, stronger effect = lower value 0.992 | locus YHR030C, strain SLT2, stronger effect = lower value 1.01 and 1.04 | locus YHR079C, strain IRE1 (second series), stronger effect = lower value 1.02 | locus YHR079C, strain IRE1, stronger effect = lower value 1.05 | locus YHR094C, strain hxt1, stronger effect = lower value 1.01 | locus YHR129C, strain ARP1, stronger effect = lower value 1.02 | locus YHR142W, strain chs7, stronger effect = lower value 0.995 | locus YHR200W, strain rpn10, stronger effect = lower value 1 | locus YIL066C, strain RNR3, stronger effect = lower value 1 | locus YIL073C, strain SPO22, stronger effect = lower value 0.997 | locus YIL125W, strain kgd1, stronger effect = lower value 1.01 | locus YIR030C, strain dcg1, stronger effect = lower value 1.02 | locus YJL092W, strain hpr5, stronger effect = lower value 0.999 | locus YJL095W, strain BCK1 (second series), stronger effect = lower value 1 | locus YJL095W, strain BCK1, stronger effect = lower value 1.02 | locus YJL115W, strain asf1, stronger effect = lower value 0.995 | locus YJL129C, strain trk1, stronger effect = lower value 0.992 | locus YJL134W, strain LCB3, stronger effect = lower value 1 | locus YJL154C, strain vps35, stronger effect = lower value 0.997 | locus YJL164C, strain tpk1, stronger effect = lower value 0.991 | locus YJL166W, strain qcr8, stronger effect = lower value 0.994 | locus YJL168C, strain set2, stronger effect = lower value 1.01 | locus YJL187C, strain SWE1 (second series), stronger effect = lower value 1.01 | locus YJL187C, strain SWE1, stronger effect = lower value 0.999 | locus YJR043C, strain POL32, stronger effect = lower value 1.01 | locus YJR066W, strain TOR1, stronger effect = lower value 0.976

From PubChem BioAssay AID1159580 (chemical genetic matrix, 2015)
